Holding throughout (experiment): DAPPL (digital affinity profiling via proximity ligation, sequencing); 10 mM Tris-HCl pH 7.5, 50 mM NaCl, 1 mM DTT, 4% glycerol, room temperature, 30 min; GST-TFs on glutathione beads, 16-mer random dsDNA library, 0.1% formaldehyde crosslink after washing; high values mean tight binding
One assay concerns the target T1, FLI1 (Homo sapiens, UniProt Q01543 1-452).
T1 sequence: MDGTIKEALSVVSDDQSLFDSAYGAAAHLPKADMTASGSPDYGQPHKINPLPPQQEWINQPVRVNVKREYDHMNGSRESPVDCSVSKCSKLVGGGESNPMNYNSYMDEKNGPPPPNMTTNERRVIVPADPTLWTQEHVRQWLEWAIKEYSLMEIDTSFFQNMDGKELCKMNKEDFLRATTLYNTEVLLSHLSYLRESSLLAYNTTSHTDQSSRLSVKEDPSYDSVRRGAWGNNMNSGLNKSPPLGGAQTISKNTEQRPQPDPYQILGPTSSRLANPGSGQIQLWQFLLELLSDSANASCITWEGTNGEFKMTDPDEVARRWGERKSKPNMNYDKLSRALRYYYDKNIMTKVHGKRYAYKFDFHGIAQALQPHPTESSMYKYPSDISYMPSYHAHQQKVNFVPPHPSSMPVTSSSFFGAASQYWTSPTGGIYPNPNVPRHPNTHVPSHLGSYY
Conditions: protein: recombinant; tags: N-terminal GST; dsDNA, one strand shown. In a few lines:
(§1)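 Binding signal is given per hexamer as its read frequency for a factor divided by its frequency in the tag-only sample. GST-fused human transcription factors were expressed in yeast, captured on glutathione beads, barcoded with DNA and pooled with that sample, then incubated with 200 nmole of a 16-mer random double-stranded DNA library in Tris/NaCl/DTT/glycerol buffer for 30 min at room temperature. The pools were then washed, crosslinked, proximity-ligated, amplified by PCR and sequenced on an Illumina NextSeq500.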

A further assay concerns the target T2, GABPA (Homo sapiens, UniProt Q06546 1-454).
T2 sequence: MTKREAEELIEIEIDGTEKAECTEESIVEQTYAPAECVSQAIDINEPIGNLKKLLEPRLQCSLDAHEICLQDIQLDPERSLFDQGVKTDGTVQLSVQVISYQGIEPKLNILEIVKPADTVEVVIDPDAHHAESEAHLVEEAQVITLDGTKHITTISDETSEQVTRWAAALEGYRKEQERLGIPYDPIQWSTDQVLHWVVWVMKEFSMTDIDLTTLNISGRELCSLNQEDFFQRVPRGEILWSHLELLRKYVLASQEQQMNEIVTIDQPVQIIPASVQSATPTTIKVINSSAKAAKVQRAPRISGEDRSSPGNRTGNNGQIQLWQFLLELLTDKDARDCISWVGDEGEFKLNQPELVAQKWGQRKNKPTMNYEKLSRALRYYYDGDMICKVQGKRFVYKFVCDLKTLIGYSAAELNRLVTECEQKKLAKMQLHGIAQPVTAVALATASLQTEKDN
Conditions: protein: recombinant; tags: N-terminal GST; dsDNA, one strand shown. In a few lines: as §1

Another assay has as its target T3, ERG (Homo sapiens, UniProt P11308 1-479).
T3 sequence: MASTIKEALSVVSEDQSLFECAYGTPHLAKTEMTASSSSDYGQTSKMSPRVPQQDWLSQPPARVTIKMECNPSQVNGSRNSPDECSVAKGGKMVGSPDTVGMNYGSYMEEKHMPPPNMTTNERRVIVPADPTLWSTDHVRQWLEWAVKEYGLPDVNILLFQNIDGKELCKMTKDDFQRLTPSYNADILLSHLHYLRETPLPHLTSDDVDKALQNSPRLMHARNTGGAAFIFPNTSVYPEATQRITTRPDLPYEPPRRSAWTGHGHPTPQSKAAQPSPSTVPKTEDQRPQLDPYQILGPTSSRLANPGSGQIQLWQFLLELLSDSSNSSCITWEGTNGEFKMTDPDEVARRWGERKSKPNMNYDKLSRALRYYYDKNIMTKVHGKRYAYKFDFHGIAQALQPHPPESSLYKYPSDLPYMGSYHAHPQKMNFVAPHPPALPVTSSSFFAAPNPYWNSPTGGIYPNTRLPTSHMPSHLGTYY
Conditions: protein: recombinant; tags: N-terminal GST; dsDNA, one strand shown. Summed up: as §1

In the next assay the target is ELF1 (Homo sapiens, UniProt P32519 1-619). Particulars: protein: recombinant; tags: N-terminal GST; dsDNA, one strand shown. In a few lines:
as §1

The next assay concerns the target T4, EHF (Homo sapiens, UniProt Q9NZC4 1-300).
T4 sequence: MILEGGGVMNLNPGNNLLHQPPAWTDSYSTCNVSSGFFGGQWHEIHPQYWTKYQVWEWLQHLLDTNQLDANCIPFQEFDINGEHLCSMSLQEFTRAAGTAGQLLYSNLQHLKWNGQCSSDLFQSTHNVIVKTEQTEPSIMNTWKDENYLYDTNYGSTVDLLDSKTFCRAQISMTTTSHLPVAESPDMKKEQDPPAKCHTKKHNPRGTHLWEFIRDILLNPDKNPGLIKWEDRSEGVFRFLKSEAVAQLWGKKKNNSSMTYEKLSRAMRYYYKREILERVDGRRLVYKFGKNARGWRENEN
Conditions: protein: recombinant; tags: N-terminal GST; dsDNA, one strand shown. Summed up:
as §1

The target of the next assay is T5, ELK3 (Homo sapiens, UniProt P41970 1-407).
T5 sequence: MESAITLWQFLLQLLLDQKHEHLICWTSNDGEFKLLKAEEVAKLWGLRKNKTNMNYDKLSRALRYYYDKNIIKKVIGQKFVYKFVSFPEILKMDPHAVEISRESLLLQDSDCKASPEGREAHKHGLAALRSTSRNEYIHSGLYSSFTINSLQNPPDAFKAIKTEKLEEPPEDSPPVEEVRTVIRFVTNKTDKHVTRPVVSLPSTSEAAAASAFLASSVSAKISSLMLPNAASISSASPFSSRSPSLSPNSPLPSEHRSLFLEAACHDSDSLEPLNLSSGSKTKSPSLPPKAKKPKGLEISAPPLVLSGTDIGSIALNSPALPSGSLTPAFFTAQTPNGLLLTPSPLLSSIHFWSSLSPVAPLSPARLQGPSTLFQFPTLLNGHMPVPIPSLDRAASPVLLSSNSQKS
Particulars: protein: recombinant; tags: N-terminal GST; dsDNA, one strand shown. Summed up: as §1

The target in a further assay is T6, FEV (Homo sapiens, UniProt Q99581 1-238).
T6 sequence: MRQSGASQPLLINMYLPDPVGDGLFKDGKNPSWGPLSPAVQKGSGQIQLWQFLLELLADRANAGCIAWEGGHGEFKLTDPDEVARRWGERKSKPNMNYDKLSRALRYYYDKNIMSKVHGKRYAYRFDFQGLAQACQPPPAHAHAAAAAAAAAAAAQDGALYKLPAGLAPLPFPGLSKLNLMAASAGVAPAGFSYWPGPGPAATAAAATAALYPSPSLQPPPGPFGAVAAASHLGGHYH
Conditions: protein: recombinant; tags: N-terminal GST; dsDNA, one strand shown. In a few lines:
as §1

A further assay has as its target ETV5 (Homo sapiens, UniProt P41161 1-510). Particulars: protein: recombinant; tags: N-terminal GST; dsDNA, one strand shown. Summed up: as §1
Another assay addresses HSF1 (Homo sapiens, UniProt Q00613 1-529). Conditions: protein: recombinant; tags: N-terminal GST; chain copies: 3; dsDNA, one strand shown. In a few lines:
as §1

A further assay has as its target ELF4 (Homo sapiens, UniProt Q99607 1-663). Conditions: protein: recombinant; tags: N-terminal GST; dsDNA, one strand shown. Summed up: as §1
The next assay addresses T7, ELK4 (Homo sapiens, UniProt P28324-2 1-405).
T7 sequence: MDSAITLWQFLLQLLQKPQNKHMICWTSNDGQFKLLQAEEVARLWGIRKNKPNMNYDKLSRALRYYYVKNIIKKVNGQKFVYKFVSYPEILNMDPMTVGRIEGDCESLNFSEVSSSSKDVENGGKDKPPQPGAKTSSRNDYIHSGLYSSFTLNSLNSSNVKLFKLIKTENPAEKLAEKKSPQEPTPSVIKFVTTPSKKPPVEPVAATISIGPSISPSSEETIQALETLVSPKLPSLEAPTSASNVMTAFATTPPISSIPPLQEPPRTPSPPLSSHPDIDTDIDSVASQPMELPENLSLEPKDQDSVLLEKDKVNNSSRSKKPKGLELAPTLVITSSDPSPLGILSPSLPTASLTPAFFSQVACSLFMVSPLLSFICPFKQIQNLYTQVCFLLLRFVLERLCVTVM
Conditions: protein: recombinant; tags: N-terminal GST; dsDNA, one strand shown. Summed up: as §1

Another assay deals with CRX (Homo sapiens, UniProt O43186 1-299). Conditions: protein: recombinant; tags: N-terminal GST; dsDNA, one strand shown. In a few lines:
as §1

The next assay concerns the target ETV1 (Homo sapiens, UniProt P50549 1-477). Conditions: protein: recombinant; tags: N-terminal GST; dsDNA, one strand shown. Summed up: as §1
Another assay has as its target T8, ELK1 (Homo sapiens, UniProt P19419 1-428).
T8 sequence: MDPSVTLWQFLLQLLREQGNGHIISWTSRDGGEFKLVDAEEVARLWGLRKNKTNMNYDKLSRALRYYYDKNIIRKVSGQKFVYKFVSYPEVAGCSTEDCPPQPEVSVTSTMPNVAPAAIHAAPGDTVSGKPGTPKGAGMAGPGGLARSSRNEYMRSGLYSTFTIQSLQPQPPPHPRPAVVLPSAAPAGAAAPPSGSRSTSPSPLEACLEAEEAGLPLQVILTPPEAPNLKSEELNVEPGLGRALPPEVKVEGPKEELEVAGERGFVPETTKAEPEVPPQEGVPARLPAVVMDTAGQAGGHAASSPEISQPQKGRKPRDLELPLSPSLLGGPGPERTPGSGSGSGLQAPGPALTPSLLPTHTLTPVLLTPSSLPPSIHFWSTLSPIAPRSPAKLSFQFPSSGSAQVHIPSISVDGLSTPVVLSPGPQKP
Conditions: protein: recombinant; tags: N-terminal GST; dsDNA, one strand shown. In a few lines:
as §1

The target of a further assay is SPI1 (Homo sapiens, UniProt P17947 1-270). Conditions: protein: recombinant; tags: N-terminal GST; dsDNA, one strand shown. In a few lines:
as §1

In a further assay the target is T9, ETV2 (Homo sapiens, UniProt O00321 1-342).
T9 sequence: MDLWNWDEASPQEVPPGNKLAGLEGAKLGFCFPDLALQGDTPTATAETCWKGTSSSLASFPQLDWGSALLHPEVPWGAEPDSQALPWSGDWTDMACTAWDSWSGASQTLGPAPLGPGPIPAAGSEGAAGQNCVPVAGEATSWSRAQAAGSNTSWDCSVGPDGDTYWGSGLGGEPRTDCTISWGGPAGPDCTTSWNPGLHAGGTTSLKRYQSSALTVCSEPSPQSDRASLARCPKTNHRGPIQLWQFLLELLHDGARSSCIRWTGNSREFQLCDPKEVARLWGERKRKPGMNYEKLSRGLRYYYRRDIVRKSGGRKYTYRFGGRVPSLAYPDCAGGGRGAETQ
Particulars: protein: recombinant; tags: N-terminal GST; dsDNA, one strand shown. In a few lines:
as §1

A further assay concerns the target T10, ELF3 (Homo sapiens, UniProt P78545 1-371).
T10 sequence: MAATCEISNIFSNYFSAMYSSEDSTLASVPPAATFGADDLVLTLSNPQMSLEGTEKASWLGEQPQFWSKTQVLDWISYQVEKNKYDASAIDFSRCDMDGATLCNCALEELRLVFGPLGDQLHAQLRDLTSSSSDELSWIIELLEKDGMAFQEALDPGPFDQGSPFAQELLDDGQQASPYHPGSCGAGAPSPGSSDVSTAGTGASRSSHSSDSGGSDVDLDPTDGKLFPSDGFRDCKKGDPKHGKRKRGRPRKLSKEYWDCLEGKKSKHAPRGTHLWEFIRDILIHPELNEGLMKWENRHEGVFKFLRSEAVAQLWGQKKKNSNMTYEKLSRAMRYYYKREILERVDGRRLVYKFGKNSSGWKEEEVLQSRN
Conditions: protein: recombinant; tags: N-terminal GST; dsDNA, one strand shown. In a few lines:
as §1

For two sequences, binding signal results are on record in paper PMC7862700, “An all-to-all approach to the identification of sequence-specific readers for epigenetic DNA modifications on cytosine”.

ELF1, sequence (P32519 whole entry): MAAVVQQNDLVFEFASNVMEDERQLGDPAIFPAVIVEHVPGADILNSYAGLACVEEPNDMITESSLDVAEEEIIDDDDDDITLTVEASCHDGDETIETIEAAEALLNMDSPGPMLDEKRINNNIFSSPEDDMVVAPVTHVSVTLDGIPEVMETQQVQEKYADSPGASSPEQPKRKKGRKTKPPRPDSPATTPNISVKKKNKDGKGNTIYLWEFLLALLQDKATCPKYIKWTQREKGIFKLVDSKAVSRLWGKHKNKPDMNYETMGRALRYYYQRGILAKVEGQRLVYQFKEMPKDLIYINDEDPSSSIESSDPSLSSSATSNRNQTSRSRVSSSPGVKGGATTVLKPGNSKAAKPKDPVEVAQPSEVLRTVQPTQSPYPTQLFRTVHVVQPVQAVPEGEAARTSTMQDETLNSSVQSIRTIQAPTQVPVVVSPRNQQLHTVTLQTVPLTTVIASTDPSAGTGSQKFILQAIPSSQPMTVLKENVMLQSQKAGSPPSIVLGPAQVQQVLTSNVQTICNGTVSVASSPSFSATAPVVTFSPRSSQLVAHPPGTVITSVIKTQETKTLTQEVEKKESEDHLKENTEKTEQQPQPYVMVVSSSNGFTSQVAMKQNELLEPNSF
HSF1, sequence (Q00613 whole entry): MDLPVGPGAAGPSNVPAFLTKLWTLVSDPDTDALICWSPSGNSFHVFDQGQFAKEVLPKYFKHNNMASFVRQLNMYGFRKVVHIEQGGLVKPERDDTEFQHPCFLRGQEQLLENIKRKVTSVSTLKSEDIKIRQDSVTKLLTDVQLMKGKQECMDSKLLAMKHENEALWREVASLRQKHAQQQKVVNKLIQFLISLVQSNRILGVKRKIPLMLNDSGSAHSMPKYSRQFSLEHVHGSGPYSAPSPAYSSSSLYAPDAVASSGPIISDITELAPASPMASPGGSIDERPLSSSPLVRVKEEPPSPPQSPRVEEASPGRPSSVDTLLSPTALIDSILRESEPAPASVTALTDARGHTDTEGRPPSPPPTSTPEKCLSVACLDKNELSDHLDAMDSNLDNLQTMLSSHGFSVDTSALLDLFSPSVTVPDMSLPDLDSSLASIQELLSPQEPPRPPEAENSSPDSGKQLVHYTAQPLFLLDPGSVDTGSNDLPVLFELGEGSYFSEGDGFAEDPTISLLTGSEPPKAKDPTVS
ELF4, sequence (Q99607 whole entry): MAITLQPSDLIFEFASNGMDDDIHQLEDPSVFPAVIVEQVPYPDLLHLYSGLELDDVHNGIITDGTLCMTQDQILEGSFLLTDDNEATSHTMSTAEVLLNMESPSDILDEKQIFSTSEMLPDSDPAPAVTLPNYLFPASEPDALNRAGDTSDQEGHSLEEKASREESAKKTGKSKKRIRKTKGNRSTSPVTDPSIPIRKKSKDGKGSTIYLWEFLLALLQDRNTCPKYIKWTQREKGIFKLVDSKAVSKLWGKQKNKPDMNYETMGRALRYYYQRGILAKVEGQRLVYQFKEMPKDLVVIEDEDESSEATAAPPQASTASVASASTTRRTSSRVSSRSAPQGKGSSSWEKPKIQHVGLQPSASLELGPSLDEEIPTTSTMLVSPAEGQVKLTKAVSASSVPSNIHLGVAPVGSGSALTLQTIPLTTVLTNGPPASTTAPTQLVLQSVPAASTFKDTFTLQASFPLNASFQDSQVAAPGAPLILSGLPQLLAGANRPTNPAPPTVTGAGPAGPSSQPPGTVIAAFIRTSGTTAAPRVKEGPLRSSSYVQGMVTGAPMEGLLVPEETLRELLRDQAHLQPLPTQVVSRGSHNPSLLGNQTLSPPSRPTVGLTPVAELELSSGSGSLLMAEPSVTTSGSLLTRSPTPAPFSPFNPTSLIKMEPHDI
ETV5, sequence (P41161 whole entry): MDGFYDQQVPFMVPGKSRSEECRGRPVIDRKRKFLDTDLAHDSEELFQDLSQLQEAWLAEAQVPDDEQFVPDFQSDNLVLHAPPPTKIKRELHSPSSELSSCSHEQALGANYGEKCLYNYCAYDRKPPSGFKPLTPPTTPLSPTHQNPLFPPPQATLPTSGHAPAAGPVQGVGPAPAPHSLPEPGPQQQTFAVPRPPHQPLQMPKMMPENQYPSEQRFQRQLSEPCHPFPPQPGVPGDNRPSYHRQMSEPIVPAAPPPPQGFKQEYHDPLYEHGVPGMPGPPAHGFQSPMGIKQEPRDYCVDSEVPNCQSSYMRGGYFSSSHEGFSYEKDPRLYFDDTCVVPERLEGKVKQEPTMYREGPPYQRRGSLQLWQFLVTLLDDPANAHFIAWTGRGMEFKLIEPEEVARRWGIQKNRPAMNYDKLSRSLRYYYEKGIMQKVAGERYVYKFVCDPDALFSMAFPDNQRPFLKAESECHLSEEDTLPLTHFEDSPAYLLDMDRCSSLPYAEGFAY
ETV1, sequence (P50549 whole entry): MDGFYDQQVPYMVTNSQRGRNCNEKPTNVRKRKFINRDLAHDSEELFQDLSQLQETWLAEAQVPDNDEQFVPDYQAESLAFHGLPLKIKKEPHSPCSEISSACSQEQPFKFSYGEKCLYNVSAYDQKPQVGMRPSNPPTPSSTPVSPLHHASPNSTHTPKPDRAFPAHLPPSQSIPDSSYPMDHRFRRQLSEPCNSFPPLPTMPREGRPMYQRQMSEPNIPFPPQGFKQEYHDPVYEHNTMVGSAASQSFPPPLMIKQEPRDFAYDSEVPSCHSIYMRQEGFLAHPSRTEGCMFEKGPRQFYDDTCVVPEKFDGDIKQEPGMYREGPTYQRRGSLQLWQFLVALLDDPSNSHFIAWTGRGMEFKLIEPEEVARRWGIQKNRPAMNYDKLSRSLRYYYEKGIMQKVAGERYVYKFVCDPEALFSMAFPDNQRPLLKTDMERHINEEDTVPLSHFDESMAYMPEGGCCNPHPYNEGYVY
CRX, sequence (O43186 whole entry): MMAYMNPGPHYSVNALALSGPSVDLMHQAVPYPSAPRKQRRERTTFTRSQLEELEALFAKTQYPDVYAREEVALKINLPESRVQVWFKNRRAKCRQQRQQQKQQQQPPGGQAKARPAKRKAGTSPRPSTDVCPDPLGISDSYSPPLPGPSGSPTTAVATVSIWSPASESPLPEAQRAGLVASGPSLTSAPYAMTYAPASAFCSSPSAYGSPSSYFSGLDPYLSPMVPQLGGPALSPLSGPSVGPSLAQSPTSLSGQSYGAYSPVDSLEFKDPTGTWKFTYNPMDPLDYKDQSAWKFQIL

As to AGGGCT, the binding signal is 1.03 fold enrichment (6-mer frequency, TF over GST control) with FLI1; 1.05 fold enrichment (6-mer frequency, TF over GST control) with GABPA; 1.07 fold enrichment (6-mer frequency, TF over GST control) in the assay with ERG; 1.01 fold enrichment (6-mer frequency, TF over GST control) with ELF1; 1.04 fold enrichment (6-mer frequency, TF over GST control) with EHF; 1.08 fold enrichment (6-mer frequency, TF over GST control) with ELK3. The binding signal was 1.03 fold enrichment (6-mer frequency, TF over GST control) with FEV; 1.06 fold enrichment (6-mer frequency, TF over GST control) with ETV5; 1.03 fold enrichment (6-mer frequency, TF over GST control) with HSF1; 1.07 fold enrichment (6-mer frequency, TF over GST control) with ELF4; 1.02 fold enrichment (6-mer frequency, TF over GST control) in the assay with ELK4; 1.26 fold enrichment (6-mer frequency, TF over GST control) with CRX. Also, the binding signal in the assay with ETV1 was 1.11 fold enrichment (6-mer frequency, TF over GST control).
Regarding AGACCT, the binding signal in the assay with FLI1 is 1.01 fold enrichment (6-mer frequency, TF over GST control); with ELK1 it was 1.04 fold enrichment (6-mer frequency, TF over GST control); in the assay with GABPA it was 1.02 fold enrichment (6-mer frequency, TF over GST control); with ERG, 1 fold enrichment (6-mer frequency, TF over GST control); with ELF1, 1.05 fold enrichment (6-mer frequency, TF over GST control); with SPI1, 1.06 fold enrichment (6-mer frequency, TF over GST control). Moreover, the binding signal with ELK3 is 1.01 fold enrichment (6-mer frequency, TF over GST control); with FEV, 1.04 fold enrichment (6-mer frequency, TF over GST control); with ETV5, 1.04 fold enrichment (6-mer frequency, TF over GST control); with HSF1, 1.02 fold enrichment (6-mer frequency, TF over GST control); in the assay with ELF4 it was 1.12 fold enrichment (6-mer frequency, TF over GST control); with ELK4 it was 1.07 fold enrichment (6-mer frequency, TF over GST control). Besides, the binding signal in the assay with ETV2 was 1.2 fold enrichment (6-mer frequency, TF over GST control); with ELF3 it was 1.08 fold enrichment (6-mer frequency, TF over GST control); with ETV1 it was 1.04 fold enrichment (6-mer frequency, TF over GST control).
